In PubChem BioAssay (EPA / NIEHS):
Records with an inconclusive call do not appear. Active and inactive are the calls of the source. The calls were made as follows, unless noted: active = hit-call score of the fitted dose curve at least 0.9, where 1 is the maximum; inconclusive = response in the unintended direction; inactive = score below 0.9.

How the values were obtained:
[1] = test system: Sodium/Iodide Symporter (NIS), SLC5A5 (gene 6528); assay: CPHEA_Stoker_NIS_Inhibition_RAIU: CPHEA's Radioactive Iodide Uptake (RAIU) Assay for Sodium/Iodide Symporter (NIS) Inhibition, Stoker and Laws Labs (AID 2283841)
In short: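 Iodide uptake through human NIS is measured in an engineered HEK293T line. Cells take up 125I (329pM final) for 2 hours at room temperature alongside chemicals at 0.001–100uM. Retained radioactivity is counted, and the signal is expressed against DMSO controls.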

[2] = CPHEA_Stoker_NIS_Cytotoxicity: Cytotoxicity Assessment for CPHEA's Radioactive Iodide Uptake (RAIU) Assay for Sodium/Iodide Symporter (NIS) Inhibition, Stoker and Laws Labs (AID 2283897);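 as to AC50: active means loss of ATP signal versus DMSO meaning cytotoxicity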
In short: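 ATP luminescence (Cell Titer Glo) measured viability, with loss of signal normalized to DMSO controls. Cells: hNIS-HEK293T-EPA, seeded 40 hours prior. Dosing: 0.001–100uM, 2 hours, room temperature, uptake buffer pH 7.4.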

[3] = CEETOX_H295R_11DCORT_noMTC: CeeTox H295R High-throughput Steroidogenesis Assay for 11-Deoxycortisol (11DCORT), maximum tolerated concentration (MTC) filtered results only (AID 2283911; active = hit-call score of the fitted dose curve at least 0.9, where 1 is the maximum; inactive = score below 0.9); conditions: actives raise or lower the signal
In short: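 Forskolin-primed (10 uM, 48 h) H295R adrenal cells are dosed for 48 h at 0.1% DMSO; medium 11-deoxycortisol is quantified by LC-MS/MS against a 7-point standard curve, with activity fitted in both directions versus DMSO.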

[4] = CEETOX_H295R_OHPREG_noMTC: CeeTox H295R High-throughput Steroidogenesis Assay for OH-Pregnenolone (OHPREG), maximum tolerated concentration (MTC) filtered results only (AID 2283912; active = hit-call score of the fitted dose curve at least 0.9, where 1 is the maximum; inactive = score below 0.9); conditions: actives raise or lower the signal
In short: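 Steroidogenesis in H295R cells (OECD 456, modified): after 48 h forskolin priming and 48 h chemical treatment, secreted 17alpha-hydroxypregnenolone is measured by HPLC-MS/MS. Activity is fitted in both directions against DMSO; concentrations are not filtered by MTT-based MTC.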

[5] = CEETOX_H295R_OHPROG_noMTC: CeeTox H295R High-throughput Steroidogenesis Assay for OH-Progesterone (OHPROG), maximum tolerated concentration (MTC) filtered results only (AID 2283914; active = hit-call score of the fitted dose curve at least 0.9, where 1 is the maximum; inactive = score below 0.9); conditions: actives raise or lower the signal
In short: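 Forskolin 10 uM, 48 h prestim → test cmpd in DMSO (0.1% final), 48 h → medium MTBE extraction → LC-MS/MS quant of 17alpha-OH-progesterone. Bidirectional fit vs DMSO; no MTT-based MTC filtering.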

[6] = CEETOX_H295R_CORTISOL_noMTC: CeeTox H295R High-throughput Steroidogenesis Assay for Cortisol, maximum tolerated concentration (MTC) filtered results only (AID 2283916; active = hit-call score of the fitted dose curve at least 0.9, where 1 is the maximum; inactive = score below 0.9); conditions: actives raise or lower the signal
In short: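 Cortisol secretion measured by LC-MS/MS after 48 h chemical treatment (final 0.1% DMSO) of forskolin-primed (10 uM, 48 h) H295R cells; gain or loss fitted relative to DMSO, without maximum-tolerated-concentration filtering.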

[7] = CEETOX_H295R_CORTIC_noMTC: CeeTox H295R High-throughput Steroidogenesis Assay for Corticosterone (CORTIC), maximum tolerated concentration (MTC) filtered results only (AID 2283917; active = hit-call score of the fitted dose curve at least 0.9, where 1 is the maximum; inactive = score below 0.9); conditions: actives raise or lower the signal
In short: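 Following OECD 456 with minor changes, H295R cultures received 10 uM forskolin for 48 h, then test chemical at 0.1% DMSO for 48 h. Media steroids were extracted and measured by LC-MS/MS.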

[8] = CEETOX_H295R_DOC_noMTC: CeeTox H295R High-throughput Steroidogenesis Assay for DOC, maximum tolerated concentration (MTC) filtered results only (AID 2283918; active = hit-call score of the fitted dose curve at least 0.9, where 1 is the maximum; inactive = score below 0.9); conditions: actives raise or lower the signal
In short: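 11-Deoxycorticosterone secreted by human adrenal H295R cells quantified by HPLC-MS/MS after 48 h chemical exposure (0.1% DMSO), following 48 h 10 uM forskolin prestimulation. Concentrations not filtered by MTT-derived MTC; bidirectional fitting.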

[9] = CEETOX_H295R_PROG_noMTC: CeeTox H295R High-throughput Steroidogenesis Assay for Progesterone (PROG), maximum tolerated concentration (MTC) filtered results only (AID 2283920; active = hit-call score of the fitted dose curve at least 0.9, where 1 is the maximum; inactive = score below 0.9); conditions: actives raise or lower the signal
In short: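 H295R cells; forskolin 10 uM x 48 h prestim; test cpd 48 h, 0.1% DMSO final; media progesterone via LC-MS/MS; bidirectional fit vs DMSO; no MTT-based MTC filter applied.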

PGR (gene 5241) = PGR (gene 5241) (UniProt P06401); assay: TOX21_PR_BLA_Followup_Antagonist_ratio: Tox21 HEK293 Progesterone Receptor (PR) Antagonism Beta-lactamase Follow-Up Assay, Ratio (AID 2283934);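 also: PR-UAS-bla HEK293T cells stimulated with 1 nM R5020 agonist for 16 hr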
In short: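 Antagonist mode used 1 nM R5020 (final) as agonist on a beta-lactamase reporter line in HEK293T cells. Activity was taken from the substrate cleavage ratio after 16 hr exposure.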

[10] = CEETOX_H295R_ANDR_noMTC: CeeTox H295R High-throughput Steroidogenesis Assay for Androstenedione (ANDR), maximum tolerated concentration (MTC) filtered results only (AID 2283915; active = hit-call score of the fitted dose curve at least 0.9, where 1 is the maximum; inactive = score below 0.9); conditions: actives raise or lower the signal
In short: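 H295R cells, passage 10 or below, prestimulated 48 h with 10 uM forskolin, then exposed 48 h to chemical in 0.1% DMSO. Medium androstenedione extracted with MTBE, quantified by HPLC-MS/MS; concentrations not MTC-filtered; bidirectional fit versus DMSO.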

[11] = CEETOX_H295R_ESTRADIOL_noMTC: CeeTox H295R High-throughput Steroidogenesis Assay for Estradiol, maximum tolerated concentration (MTC) filtered results only (AID 2283919; active = hit-call score of the fitted dose curve at least 0.9, where 1 is the maximum; inactive = score below 0.9); conditions: actives raise or lower the signal
In short: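 H295R human adrenal cells pre-stimulated 48 h with 10 uM forskolin, then exposed 48 h to chemical (0.1% DMSO final). Estradiol in medium measured by HPLC-MS/MS after MTBE extraction and dansyl derivatization; bidirectional fit versus DMSO, concentrations not MTT-filtered.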

[12] = CEETOX_H295R_ESTRONE_noMTC: CeeTox H295R High-throughput Steroidogenesis Assay for Estrone, maximum tolerated concentration (MTC) filtered results only (AID 2283921; active = hit-call score of the fitted dose curve at least 0.9, where 1 is the maximum; inactive = score below 0.9); conditions: actives raise or lower the signal
In short: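 H295R cells prestimulated 48 h with 10 uM forskolin, then exposed 48 h to chemical in 0.1% DMSO; medium estrone measured by HPLC-MS/MS after MTBE extraction and dansyl derivatization, fitted bidirectionally versus DMSO without MTT-based MTC filtering.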

[13] = CEETOX_H295R_TESTO_noMTC: CeeTox H295R High-throughput Steroidogenesis Assay for Testosterone (TESTO), maximum tolerated concentration (MTC) filtered results only (AID 2283924; active = hit-call score of the fitted dose curve at least 0.9, where 1 is the maximum; inactive = score below 0.9); conditions: actives raise or lower the signal
In short: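 H295R cells prestimulated 48 h with 10 uM forskolin, then exposed 48 h to chemicals in 0.1% DMSO final. Testosterone in medium quantified by MTBE extraction and HPLC-MS/MS; bidirectional fit versus DMSO, concentrations […] filtered by MTT-based maximum tolerated concentration.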

[14] = test system: turtle Thyroid Hormone Receptor, alpha (TRa), gene 101949057; assay: ATG_trTRa_XSP2: Attagene TRANS-FACTORIAL Multi-Species (XSP1) HepG2 Assay for turtle Thyroid Hormone Receptor, alpha (TRa) (AID 2283834);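 also: hits raise reporter mRNA over the DMSO baseline so AC50 marks activators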
In short: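 Multiplexed TRANS reporter assay; HepG2 carrying NR-Gal4 constructs treated 24 h. mRNA of the GAL4-UAS reporter quantified via labelled RT-PCR fragments on a genetic analyzer, vs DMSO negative control.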

[15] = ATG_M_61_XSP2: Attagene TRANS-FACTORIAL Multi-Species (XSP2) HepG2 Assay for M61 Transcription Factor (Internal Marker) (AID 2283835; active = hit-call score of the fitted dose curve at least 0.9, where 1 is the maximum; inactive = score below 0.9;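 also: reporter mRNA of an internal background marker read by RT-PCR and capillary electrophoresis; active means a rise in signal above the DMSO baseline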)
In short: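 First, HepG2 cells are transfected with reporter units under GAL4-UAS control. Next, chemicals are applied for 24 h. Then total RNA is reverse-transcribed, amplified, fluorescently labelled and sized by capillary electrophoresis, with gain of signal scored against DMSO.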

[16] = biological target: zebrafish Thyroid Hormone Receptor beta (TRb), thrb (gene 30607) (UniProt Q9PVE4); assay: ATG_zfTRb_XSP2: Attagene TRANS-FACTORIAL Multi-Species (XSP1) HepG2 Assay for zebrafish Thyroid Hormone Receptor beta (TRb) (AID 2283836);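 also: potency for induction of reporter signal above DMSO so agonist direction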
In short: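 Fluorescence of labelled reporter cDNA fragments, separated by capillary electrophoresis, gives mRNA induction from exogenous NR-Gal4 chimeras in transiently transfected HepG2 cells after 24 h dosing; 3 nM 6-alpha-fluorotestosterone and 1.5 nM norgestrel included in the run.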

[17] = biological target: human Thyroid hormone Receptor alpha (TRa), THRA (gene 7067) (UniProt P10827); assay: ATG_hTRa_XSP2: Attagene TRANS-FACTORIAL Multi-Species (XSP2) HepG2 Assay for human Thyroid hormone Receptor alpha (TRa) (AID 2283838)
In short: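 HepG2 cells transiently transfected with multiplexed GAL4-UAS reporter units and exogenous NR-GAL4 chimeras; 24 h chemical exposure with 3 nM 6-alpha-fluorotestosterone and 1.5 nM norgestrel present. Reporter mRNA measured by RT-PCR, FAM labelling, HpaI digestion, capillary electrophoresis; gain-of-signal versus DMSO.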

[18] = biological target: frog Thyroid hormone Receptor alpha (TRa), thra-a (gene 397942) (UniProt P15204); assay: ATG_frTRa_XSP2: Attagene TRANS-FACTORIAL Multi-Species (XSP2) HepG2 Assay for frog Thyroid hormone Receptor alpha (TRa) (AID 2283839);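 also: AC50 reflects induction of frog TRa-driven reporter mRNA above DMSO baseline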
In short: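 Chimeric frog TRα-GAL4 activity in human liver cells measures reporter transcript induction 24 h post-dose. Detection uses RT-PCR, HpaI-digested labelled products and fluorescence capillary electrophoresis; DMSO serves as negative control.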

[19] = biological target: human Thyroid hormone Receptor beta (TRb), THRB (gene 7068) (UniProt P10828); assay: ATG_hTRb_XSP2: Attagene TRANS-FACTORIAL Multi-Species (XSP2) HepG2 Assay for human Thyroid hormone Receptor beta (TRb) (AID 2283840);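 also: actives raise reporter mRNA so potency reflects agonist-like gain of signal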
In short: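 Gain-of-signal reporter transcription, referenced to DMSO, was measured in transiently transfected HepG2 after 24 h exposure; labeled RT-PCR products were resolved by capillary electrophoresis. Assay medium included 3 nM 6-alpha-fluorotestosterone and 1.5 nM norgestrel.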

Chain of PGR (gene 5241) (P06401 whole entry, looked up): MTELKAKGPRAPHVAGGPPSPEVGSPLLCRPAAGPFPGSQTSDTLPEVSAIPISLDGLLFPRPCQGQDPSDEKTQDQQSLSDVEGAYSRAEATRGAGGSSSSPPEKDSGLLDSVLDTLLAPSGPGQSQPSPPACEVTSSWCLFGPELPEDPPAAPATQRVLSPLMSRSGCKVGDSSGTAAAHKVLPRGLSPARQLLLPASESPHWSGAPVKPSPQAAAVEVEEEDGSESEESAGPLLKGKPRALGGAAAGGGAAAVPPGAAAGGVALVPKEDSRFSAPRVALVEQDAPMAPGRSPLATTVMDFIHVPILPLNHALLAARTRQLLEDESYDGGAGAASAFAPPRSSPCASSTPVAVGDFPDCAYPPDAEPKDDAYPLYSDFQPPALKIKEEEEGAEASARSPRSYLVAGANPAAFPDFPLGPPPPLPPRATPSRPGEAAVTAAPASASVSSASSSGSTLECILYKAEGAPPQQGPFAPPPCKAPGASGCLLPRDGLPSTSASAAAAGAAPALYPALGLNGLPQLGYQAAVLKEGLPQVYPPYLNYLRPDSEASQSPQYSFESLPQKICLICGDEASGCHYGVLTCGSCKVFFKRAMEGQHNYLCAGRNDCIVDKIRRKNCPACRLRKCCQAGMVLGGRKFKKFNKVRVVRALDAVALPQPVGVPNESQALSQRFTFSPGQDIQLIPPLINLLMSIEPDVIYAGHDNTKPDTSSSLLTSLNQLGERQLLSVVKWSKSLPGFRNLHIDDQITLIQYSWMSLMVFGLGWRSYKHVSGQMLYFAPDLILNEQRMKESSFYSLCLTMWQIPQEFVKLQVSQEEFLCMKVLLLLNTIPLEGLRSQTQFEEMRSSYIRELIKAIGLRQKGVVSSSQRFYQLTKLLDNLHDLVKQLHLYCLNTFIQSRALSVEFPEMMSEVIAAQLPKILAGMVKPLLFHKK
Chain of frog Thyroid hormone Receptor alpha (TRa), thra-a (gene 397942) (P15204 whole entry, looked up, the tested form may be a part): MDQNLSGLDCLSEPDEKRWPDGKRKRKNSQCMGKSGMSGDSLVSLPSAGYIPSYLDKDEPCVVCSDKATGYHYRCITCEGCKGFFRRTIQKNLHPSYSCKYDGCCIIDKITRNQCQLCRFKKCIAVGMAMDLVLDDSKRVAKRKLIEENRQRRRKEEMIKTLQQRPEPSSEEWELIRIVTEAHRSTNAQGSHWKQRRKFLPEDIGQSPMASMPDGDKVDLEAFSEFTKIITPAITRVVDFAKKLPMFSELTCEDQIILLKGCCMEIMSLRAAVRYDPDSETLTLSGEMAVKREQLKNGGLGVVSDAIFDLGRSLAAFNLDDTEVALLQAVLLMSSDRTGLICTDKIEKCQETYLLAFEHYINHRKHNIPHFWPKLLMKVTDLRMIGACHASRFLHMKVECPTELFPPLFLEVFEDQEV
Chain of zebrafish Thyroid Hormone Receptor beta (TRb), thrb (gene 30607) (Q9PVE4 whole entry, looked up, the tested form may be a part): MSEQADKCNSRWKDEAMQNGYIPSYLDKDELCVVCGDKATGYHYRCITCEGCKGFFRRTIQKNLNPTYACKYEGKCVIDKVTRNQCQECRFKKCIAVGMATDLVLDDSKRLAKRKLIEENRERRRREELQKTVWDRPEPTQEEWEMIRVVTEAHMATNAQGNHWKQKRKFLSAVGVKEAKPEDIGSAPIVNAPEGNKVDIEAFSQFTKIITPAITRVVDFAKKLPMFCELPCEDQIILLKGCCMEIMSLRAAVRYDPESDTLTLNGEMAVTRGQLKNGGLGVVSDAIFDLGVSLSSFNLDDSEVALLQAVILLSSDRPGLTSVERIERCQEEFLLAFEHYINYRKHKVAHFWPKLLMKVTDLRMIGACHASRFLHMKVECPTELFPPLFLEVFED
Chain of human Thyroid hormone Receptor beta (TRb), THRB (gene 7068) (P10828 whole entry, looked up): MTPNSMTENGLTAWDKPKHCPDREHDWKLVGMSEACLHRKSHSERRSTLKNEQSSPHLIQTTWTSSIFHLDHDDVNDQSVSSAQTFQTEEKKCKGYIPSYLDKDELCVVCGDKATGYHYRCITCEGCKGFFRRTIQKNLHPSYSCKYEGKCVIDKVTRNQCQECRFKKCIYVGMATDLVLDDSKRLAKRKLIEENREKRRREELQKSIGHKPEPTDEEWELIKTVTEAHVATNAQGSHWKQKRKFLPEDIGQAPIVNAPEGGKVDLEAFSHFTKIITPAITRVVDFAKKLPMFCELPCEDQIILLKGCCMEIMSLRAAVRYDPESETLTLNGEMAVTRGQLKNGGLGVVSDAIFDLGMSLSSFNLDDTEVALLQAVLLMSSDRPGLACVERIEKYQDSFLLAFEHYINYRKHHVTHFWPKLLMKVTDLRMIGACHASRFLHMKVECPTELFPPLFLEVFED
Chain of human Thyroid hormone Receptor alpha (TRa), THRA (gene 7067) (P10827 whole entry, looked up, the tested form may be a part): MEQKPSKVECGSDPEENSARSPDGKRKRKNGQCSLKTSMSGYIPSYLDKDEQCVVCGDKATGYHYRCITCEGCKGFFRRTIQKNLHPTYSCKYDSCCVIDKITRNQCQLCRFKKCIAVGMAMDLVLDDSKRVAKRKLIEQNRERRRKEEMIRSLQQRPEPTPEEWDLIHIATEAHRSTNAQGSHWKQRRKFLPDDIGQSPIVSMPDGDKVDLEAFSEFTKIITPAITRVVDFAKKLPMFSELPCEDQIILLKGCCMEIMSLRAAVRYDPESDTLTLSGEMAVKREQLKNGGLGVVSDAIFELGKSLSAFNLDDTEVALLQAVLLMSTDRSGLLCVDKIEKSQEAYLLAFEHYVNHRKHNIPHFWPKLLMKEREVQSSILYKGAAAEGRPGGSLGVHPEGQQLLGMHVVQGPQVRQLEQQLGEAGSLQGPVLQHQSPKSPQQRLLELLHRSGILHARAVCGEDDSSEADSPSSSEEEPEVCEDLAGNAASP

**Q.** With CC(C)c1nnc2ccc(-c3ocnc3-c3cc(F)ccc3F)cn12 as the molecule, how does the outcome [1] read?
**A.** inactive

**Q.** What about the outcome [2] of the same molecule?
**A.** inactive

**Q.** For Cc1nccn1-c1ccc(Sc2cccc(C3(C(N)=O)CCOCC3)c2)cc1, which outcome [1] is on record?
**A.** inactive

**Q.** What about the outcome [2] of the same molecule?
**A.** inactive

**Q.** What does the source list for O=S(=O)(O)c1ccc(N=Nc2c(O)ccc3cc(S(=O)(=O)O)ccc23)cc1?
**A.** outcome [3]: inactive; outcome [4]: inactive; outcome [5]: inactive; outcome [6]: inactive; outcome [7]: inactive; outcome [8]: inactive; outcome [9]: inactive

**Q.** Which outcome (PGR (gene 5241)) does the source give for NC(=O)N(O)[C@@H]1COc2cc(OCc3ccccc3)ccc21 here?
**A.** inactive

**Q.** For Cc1nc(-c2ccccn2)ncc1C(=O)Nn1cc(C)c2cc(F)ccc21, which AC50 [3] is on record?
**A.** 13.2 µM (active)

**Q.** What about the AC50 [4] of the same molecule?
**A.** 4.1 µM (active)

**Q.** What about the AC50 [5] of the same molecule?
**A.** 8.28 µM (active)

**Q.** What about the AC50 [10] of the same molecule?
**A.** 22.5 µM (active)

**Q.** What about the AC50 [6] of the same molecule?
**A.** 12.7 µM (active)

**Q.** And the AC50 [7]?
**A.** 9.57 µM (active)

**Q.** What about the AC50 [8] of the same molecule?
**A.** 5.19 µM (active)

**Q.** What about the outcome [11] of the same molecule?
**A.** inactive

**Q.** What about the AC50 [9] of the same molecule?
**A.** 3.34 µM (active)

**Q.** And the outcome [12]?
**A.** inactive

**Q.** What about the AC50 [13] of the same molecule?
**A.** 11.5 µM (active)

**Q.** With COc1cc(C(C)C)c2c(c1)S(=O)(=O)N(COc1cc(=O)n3cccc(OCCN4CCCCC4)c3n1)C2=O as the molecule, how does the outcome [1] read?
**A.** inactive

**Q.** What about the outcome [2] of the same molecule?
**A.** inactive

**Q.** For CCCCCCCCCCCCCCCCOS(=O)(=O)O, which outcome [2] is on record?
**A.** inactive

**Q.** What does the source list for CC(C)C(=O)Nc1ccc([N+](=O)[O-])c(C(F)(F)F)c1?
**A.** AC50 [14]: 35.9 µM (active); outcome [15]: inactive; AC50 [16]: 65.2 µM (active); AC50 [17]: 50.1 µM (active); AC50 [18]: 42.2 µM (active); AC50 [19]: 62.4 µM (active); outcome [1]: inactive; outcome [2]: inactive; AC50 (PGR (gene 5241)): 46.1 µM (active)

**Q.** With OCC(CO)(CO)CO as the molecule, how does the outcome [1] read?
**A.** inactive

**Q.** And the outcome [2]?
**A.** inactive

**Q.** For CCCCOC(=O)c1ccccc1, which outcome [1] is on record?
**A.** inactive

**Q.** And the outcome [2]?
**A.** inactive

**Q.** What does the source list for C=CCc1cc(S(=O)(=O)c2ccc(O)c(CC=C)c2)ccc1O?
**A.** outcome [14]: inactive; outcome [15]: inactive; AC50 [18]: 1.72 µM (active); AC50 [1]: 38.9 µM (active); AC50 [2]: 36.8 µM (active)
